Screening data (PubChem BioAssay)
Most compounds without a hit are left out; they make up all but 19% or so of the library.
DT40 TDP1 no CPT – qHTS for Inhibitors of human tyrosyl-DNA phosphodiesterase 1 (TDP1): qHTS in cells in absence of CPT; 420,000 compounds, 15% hits; Potency, µM (top dose mostly 46.2 µM), without a hit: at the top dose activity change, negative = growth inhibition, usual class: inhibitors; AID 686978, 2013; DT40 Tdp1-/- hTDP1 cells, no CPT, ATP luminescence, 48 h; also: nearly all actives have a fitted effect of over 55% in size
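Chicken DT40 Tdp1-/- cells complemented with human TDP1, screened without camptothecin (DMSO vehicle only), 400 cells/well. Compounds pin-transferred, cells incubated at 37 °C for at least 48 hr. Growth read as ATP-dependent luminescence (CellTiter-Glo, 30 min at RT).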
TDP1 cell CPT – DT40-hTDP1 cell growth loss with CPT | 420,000 compounds, 12% hits | Potency, µM (top dose mostly 46.2 µM), inactives show at the top dose activity change, negative = growth inhibition, most hits filed as inhibitors | chicken DT40 Tdp1-/-;hTDP1 cells + 20 nM CPT, ATP luminescence, 48 h | AID 686979; also: nearly all actives have a fitted effect of over 55% in size
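Chicken DT40 Tdp1-/- cells stably complemented with human TDP1 were seeded at 400 cells/well in medium containing 20 nM camptothecin, exposed to pin-transferred compounds, and grown at 37 °C for at least 48 hr. Viability was read as ATP luminescence.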
RORgamma inh – blocks mouse ROR gamma transcriptional activity; P51450; Drosophila S2 Gal4-RORgamma UAS-luciferase reporter, 20 h; Potency, µM (series often up to 53.6 µM), without a hit: top-dose activity change, negative = inhibition, hits mostly inhibitors; 310,000 compounds, 5.4% hits; AID 2551; also: nearly all actives have a fitted effect of over 60% in size
Target sequence (P51450 whole entry, looked up, the tested form may be a part): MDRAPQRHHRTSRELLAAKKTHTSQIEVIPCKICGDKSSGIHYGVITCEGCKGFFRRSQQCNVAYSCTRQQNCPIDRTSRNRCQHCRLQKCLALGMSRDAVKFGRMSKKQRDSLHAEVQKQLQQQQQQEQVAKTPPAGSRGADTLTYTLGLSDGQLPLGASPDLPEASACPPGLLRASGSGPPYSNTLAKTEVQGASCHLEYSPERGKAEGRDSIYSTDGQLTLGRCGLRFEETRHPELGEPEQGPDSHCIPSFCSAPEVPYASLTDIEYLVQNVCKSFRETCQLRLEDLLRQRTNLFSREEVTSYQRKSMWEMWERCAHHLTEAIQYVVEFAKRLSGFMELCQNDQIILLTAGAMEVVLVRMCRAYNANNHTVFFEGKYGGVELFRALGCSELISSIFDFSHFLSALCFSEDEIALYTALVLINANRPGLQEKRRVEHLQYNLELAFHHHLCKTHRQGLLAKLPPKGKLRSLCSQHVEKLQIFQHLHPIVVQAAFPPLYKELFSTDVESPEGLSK
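Stably transfected Drosophila Schneider cells are the test system, with ROR gamma fused to Gal4 and luciferase under UAS control; luminescence is read after 20 hr of 700 uM copper sulfate induction at ambient temperature.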
VP16 counter – counter-screen for ROR gamma inhibitors: Gal4-VP16 reporter; Drosophila S2 Gal4-VP16 UAS-luciferase, luminescence, 20 h; Potency, µM (series often up to 53.6 µM), for inactives: at the top dose activity, negative = inhibition, most hits filed as inhibitors; 310,000 compounds, 3.5% hits;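 also: Gal4-VP16 expression switched on by copper sulfate through the metallothionein promoter; nearly all actives have a fitted effect of over 50% in size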
TDP1 inh – inhibitors of human tyrosyl-DNA phosphodiesterase TDP1. Q9NUW8. recombinant TDP1, AlphaScreen DNA substrate cleavage. Potency, µM (highest dose often 130 µM), for inactives: top-dose activity change, negative = inhibition, actives largely listed as inhibitors. 350,000 compounds, 0.28% hits; also: nearly all actives have a fitted effect of over 40% in size
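Signal: AlphaScreen proximity between streptavidin donor and anti-FITC acceptor beads on intact substrate. Reaction: Tdp1 1 nM, substrate 15 nM final, 5 min RT after 15 min compound preincubation.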
* marks the source's active call; other numbers are inactive results; [ ] = remark or other dose. Calls follow the shape of the dose curve; as a rule, active = well fitted curve in the direction sought with a large enough effect; inconclusive = small, poorly fitted or top-dose-only effect, or another doubt; inactive = no such curve, though single readings can be large; an effect the other way counts as inactive or inconclusive. % is scaled to controls: 0 for no effect and ±100 for the full control effect; potency is read from the fitted curve at half-maximal effect.

`COc1cccc(-c2csc(N3CCN(C(=O)Nc4ccccc4Cl)CC3)n2)c1` gave DT40 TDP1 no CPT inconclusive, TDP1 cell CPT inconclusive, RORgamma inh inconclusive, VP16 counter -5% and TDP1 inh 4%.
Cc1cccc(Nc2nc(C)nc3c2oc2ccccc23)c1 was read as DT40 TDP1 no CPT inconclusive, TDP1 cell CPT 16µM*, RORgamma inh 4% and VP16 counter 2%.
For C/C(=N\NC(=O)c1cc(-c2cccnc2)nc2ccccc12)c1ccccc1O the results were DT40 TDP1 no CPT 3.7µM*, TDP1 cell CPT 4.6µM*, RORgamma inh inconclusive, VP16 counter 3% and TDP1 inh 0%.
Cc1cc(Oc2ccccc2)nc(SCC(=O)Nc2ccc(Cl)c(Cl)c2)n1 was read as DT40 TDP1 no CPT 18µM*, TDP1 cell CPT inconclusive, RORgamma inh -5%, VP16 counter -1% and TDP1 inh 2%.
Screening Cn1ncc2c(c(SCc3ccc(Cl)cc3Cl)nn2C)c1=O returned DT40 TDP1 no CPT inconclusive, TDP1 cell CPT inconclusive, RORgamma inh 2%, VP16 counter 2% and TDP1 inh 1%.
Screening CCOC(=O)c1ccc(N2N=C(C)/C(=C/C=C/c3ccco3)C2=O)cc1 returned DT40 TDP1 no CPT inconclusive, TDP1 cell CPT inconclusive, RORgamma inh 42%, VP16 counter -11% and TDP1 inh 10%.
For CCN(Cc1ccccc1)S(=O)(=O)CCNC(=O)c1ccc(OC)cc1 the results were DT40 TDP1 no CPT -27% and TDP1 cell CPT 9%.
For O=C(Nc1ccc(C(=O)N2CCC(O)(c3ccc(Cl)c(C(F)(F)F)c3)CC2)cc1)c1ccc(Br)o1 the results were DT40 TDP1 no CPT 18µM*, TDP1 cell CPT inconclusive and TDP1 inh 0%.
Screening O=C(CCc1c[nH]c2ccccc12)NCc1ccncc1 returned DT40 TDP1 no CPT -8%, TDP1 cell CPT -1%, RORgamma inh 19%, VP16 counter 8% and TDP1 inh 9%.
For COc1ccc(NS(=O)(=O)c2cccc3cccnc23)cc1Cl the results were DT40 TDP1 no CPT 21µM*, TDP1 cell CPT inconclusive, RORgamma inh inconclusive and VP16 counter -9%.
Screening COc1c(Br)cc(/C=N/n2c(-c3ccccc3)n[nH]c2=S)c(O)c1Br returned DT40 TDP1 no CPT inconclusive, TDP1 cell CPT 0%, RORgamma inh 13µM* and VP16 counter inconclusive.
For CC(=O)c1ccc(N2C(=NC(=O)CCc3ccccc3)SC3CS(=O)(=O)CC32)cc1 (stereo not given) the results were DT40 TDP1 no CPT 9%, TDP1 cell CPT 3%, RORgamma inh 4%, VP16 counter 2% and TDP1 inh 3%.
`COc1ccc(N2CCN(C(=O)c3ccc(-c4nc(COc5ccccc5)c(C)o4)cc3)CC2)cc1` gave DT40 TDP1 no CPT -12%, TDP1 cell CPT -17% and TDP1 inh 6%.
Cc1ccc(C(=O)OCC(=O)Nc2ccccc2C(F)(F)F)cc1S(=O)(=O)N1CCCCC1 was read as DT40 TDP1 no CPT inconclusive, TDP1 cell CPT inconclusive and TDP1 inh -9%.
For Cc1oc2c(c(C)cc3oc(=O)c(CC(=O)NCCc4ccccc4F)c(C)c32)c1C the results were DT40 TDP1 no CPT inconclusive, TDP1 cell CPT inconclusive and TDP1 inh 0%.
`Cc1cccc(OCC(=O)NNC(=O)CSc2ncc(C#N)c(N)n2)c1` gave DT40 TDP1 no CPT 15%, TDP1 cell CPT 0%, RORgamma inh 18%, VP16 counter 0% and TDP1 inh -3%.
Screening O=C(O)CSc1ncnc2sc3c(c12)CCCC3 returned DT40 TDP1 no CPT -24%, TDP1 cell CPT -2%, RORgamma inh -36%, VP16 counter -19% and TDP1 inh 5%.
Screening C#CCN(C[C@H]1[C@H](OC(=O)NCc2ccccc2F)[C@H](OC(=O)NCc2ccccc2F)C[C@@H](C(=O)OC)[C@H]1C(=O)OC)S(=O)(=O)c1ccc(C)cc1 returned DT40 TDP1 no CPT 6.5µM* and TDP1 cell CPT 4.6µM*.
CCOc1cc(N2CCOCC2)c(OCC)cc1NC(=O)c1ccc(-n2ccnc2)c([N+](=O)[O-])c1 was read as DT40 TDP1 no CPT 15µM*, TDP1 cell CPT -30%, RORgamma inh -15%, VP16 counter -3% and TDP1 inh 8%.
For COc1cc(NS(=O)(=O)c2ccc(Nc3nc(-c4cccc([N+](=O)[O-])c4)cs3)cc2)nc(OC)n1 the results were DT40 TDP1 no CPT -3%, TDP1 cell CPT 5%, RORgamma inh 31%, VP16 counter -5% and TDP1 inh 9%.
`CCCCCN(C(=O)CCC(=O)OCc1ccccc1F)c1c(N)n(CCCC)c(=O)[nH]c1=O` gave DT40 TDP1 no CPT -29%, TDP1 cell CPT -15% and TDP1 inh 6%.
Screening CC(=O)Nc1ccc(S(=O)(=O)Nc2ccc(Cc3ccncc3)cc2)cc1 returned DT40 TDP1 no CPT 9.2µM*, TDP1 cell CPT inconclusive, RORgamma inh inconclusive, VP16 counter 10µM* and TDP1 inh 4%.
For Cc1ccccc1S(=O)Cc1ccc(C(=O)NCc2ccccc2Cl)o1 (stereo not given) the results were DT40 TDP1 no CPT inconclusive, TDP1 cell CPT 21µM* and TDP1 inh -5%.
`CCC(CC)C(=O)N(C)c1c(C)nc2c(OCC=C(C)C)cccn12` gave DT40 TDP1 no CPT 16µM* and TDP1 cell CPT 13µM*.
For [O-][n+]1cccc2c(Br)cc(Br)c(O)c21 the results were DT40 TDP1 no CPT inconclusive, TDP1 cell CPT inconclusive, RORgamma inh 0.56µM*, VP16 counter 0.71µM* and TDP1 inh 8%.
For Cc1ccc(NC(=O)Nc2c(C)n(C)n(-c3ccccc3)c2=O)cc1C the results were DT40 TDP1 no CPT 23µM*, TDP1 cell CPT 16µM*, RORgamma inh 17%, VP16 counter 5% and TDP1 inh 2%.
CCC(=O)Nc1nnc(C)s1 was read as DT40 TDP1 no CPT 1%, TDP1 cell CPT 0%, RORgamma inh 12%, VP16 counter 9% and TDP1 inh 1%.
`CN(C(=O)c1ccco1)c1nc(-c2ccc(Cl)cc2)cs1` gave DT40 TDP1 no CPT inconclusive, TDP1 cell CPT inconclusive, RORgamma inh inconclusive and VP16 counter 28%.
Screening CCC(=O)Nc1cccc(NC(=S)NC(=O)c2cccs2)c1 returned DT40 TDP1 no CPT -9%, TDP1 cell CPT -9%, RORgamma inh inconclusive, VP16 counter 3% and TDP1 inh 4%.
Screening COc1ccc(C(=O)N2N=C3CC(C)(C)OCC3C2c2ccccc2)cc1 (stereo not given) returned DT40 TDP1 no CPT -22%, TDP1 cell CPT -3%, RORgamma inh -36%, VP16 counter -7% and TDP1 inh 4%.
Cc1ccc(-c2c[n+]3c(n2-c2ccccc2)CCC3)cc1 was read as DT40 TDP1 no CPT 0.65µM*, TDP1 cell CPT 1.2µM*, RORgamma inh inconclusive, VP16 counter inconclusive and TDP1 inh 3%.
`CCOC(=O)Cn1nnc(-c2ccc(OCC(C)C)cc2)n1` gave DT40 TDP1 no CPT -26%, TDP1 cell CPT 4%, RORgamma inh 22%, VP16 counter -1% and TDP1 inh -4%.
